Assay outcomes (PubChem BioAssay)
TGFb SMAD3 inh: qHTS for Inhibitors of TGF-b; HepG2 CAGA-GFP TGF-b/SMAD3 reporter, GFP fluorescence, 18 h; TGF-beta stimulated, 500 pg/mL final; Potency, µM (doses to about 46.1 µM), inactives show at the top dose activity, negative = inhibition, actives largely listed as inhibitors; hit rate 1.2% among 410,000; AID 588855, 2011; also: % is scaled to controls: 0 for no effect and ±100 for the full control effect; nearly all actives have a fitted effect of over 65% in size
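TGF-beta reporter screen: HEPG2 CAGA-GFP, 1% FBS, 500 pg/mL TGF-beta final, 18 h; per-cell GFP summed per well; curves fitted and categorized by class.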
KB-3-1 tox: qHTS assay for MDR1-selective chemotherapeutics: Primary screen using the parental adenocarcinoma cell KB-3-1 | Potency, µM (highest dose often 46.1 µM), most hits filed as cytotoxic | KB-3-1 viability, CellTiter-Glo ATP luminescence, 72 h | hit rate 1.4% among 400,000 | AID 1347075, 2019; also: % is scaled to controls: 0 for no effect and ±100 for the full control effect; nearly all actives have a fitted effect of over 60% in size
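KB-3-1 parental drug-naive adenocarcinoma cells in DMEM/10% FBS, incubated 72 h at 37 C with pin-transferred compounds across a concentration series. Viability by CellTiter-Glo luminescence; concentration-response curves fitted after normalization.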
HepG2 tox: qHTS for Inhibitors of TGF-b: Cytotox Counterscreen | Potency, µM (highest dose often 46.1 µM), without a hit: at the top dose activity change, negative = cytotoxicity, most hits filed as cytotoxic | HepG2 CAGA-GFP viability, ATP luminescence, 18 h | hit rate 0.76% among 410,000
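HepG2 CAGA-GFP cells (1000/well, DMEM with 1% FBS) received compound, then TGF-beta at 500 pg/mL final, and were incubated 18 hours at 37 degrees C. Viability was read by CellTiter-Glo luminescence. Media-only wells were set as complete cell-killing and DMSO as no toxicity.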
S2 tox: Viability Counterscreen for Primary qHTS for Inhibitors of ATXN expression | S2 cells (HEK-293 line with an ATXN2-luciferase reporter) viability, CellTiter-Fluor protease fluorescence, 24 h | Potency, µM (titrated, usually from 56.7 µM), hits mostly cytotoxic | hit rate 0.49% among 400,000 | AID 651635, 2014; also: nearly all actives have a fitted effect of over 40% in size
ATXN2 expr inh: Primary qHTS for Inhibitors of ATXN expression; HEK-293 ATXN2-luciferase reporter, luminescence, 24 h; Potency, µM (doses to about 57 µM), for the others: top-dose activity change, negative = inhibition, most hits filed as inhibitors; hit rate 0.72% among 360,000; also: % is scaled to controls: 0 for no effect and ±100 for the full control effect; nearly all actives have a fitted effect of over 55% in size
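qHTS (up to 57 uM final) was run with 24 h compound exposure of reporter cells at 37 °C. Each well was multiplexed: SteadyGlo luminescence measured ATXN2-luciferase expression after a fluorogenic Gly-Phe-AFC viability readout (25 uM final).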
KB-V1 cytotox: qHTS assay for MDR1-selective chemotherapeutics: Primary screen using the drug-selected MDR subline cells KB-V1 | KB-V1 MDR cells viability, CellTiter-Glo, 72 h | Potency, µM (highest dose often 46.1 µM), actives largely listed as cytotoxic | hit rate 3.4% among 400,000 | AID 1347076, 2019; also: % is scaled to controls: 0 for no effect and ±100 for the full control effect; nearly all actives have a fitted effect of over 60% in size
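Cytotoxicity toward P-gp-expressing KB-V1 cells was determined as loss of CellTiter-Glo luminescence after 72 h at 37 degrees C. Compounds were tested in quantitative HTS format across a concentration range, with curves fitted to normalized data.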
* marks the source's active call; other numbers are inactive results; [ ] = dose if it differs, or a comment. In the library only some 5.9% were active in any assay of this set; here they are far more common. Calls follow the shape of the dose curve; as a rule, active = well fitted curve in the direction sought with a large enough effect; inconclusive = small, poorly fitted or top-dose-only effect, or another doubt; inactive = no such curve, though single readings can be large; an effect the other way counts as inactive or inconclusive. Potency is read from the fitted curve at half-maximal effect.

Results for Brc1ccc2nc(-c3ccco3)c(Cc3ccccc3)n2c1 ?
TGFb SMAD3 inh: inconclusive; KB-3-1 tox: inactive; HepG2 tox: -37.6%; S2 tox: inconclusive; ATXN2 expr inh: 3.1%; KB-V1 cytotox: inactive

How did Oc1cccc(-c2nc3c4c(ncn3n2)-c2ccccc2CC42CCCC2)c1 do in these assays?
TGFb SMAD3 inh: inconclusive; KB-3-1 tox: inactive; HepG2 tox: -96.4%; S2 tox: inconclusive; ATXN2 expr inh: inconclusive; KB-V1 cytotox: 7.31µM*

Results for COCc1cc(=O)[nH]c(/N=C(\N)Nc2ccc(Oc3ccccc3)cc2)n1 ?
TGFb SMAD3 inh: -15.2%; KB-3-1 tox: inactive; HepG2 tox: -30.4%; S2 tox: inconclusive; ATXN2 expr inh: 2.6%; KB-V1 cytotox: 18.4µM*

What do the screens show for `Cc1ccnc2c(N)cccc12`?
TGFb SMAD3 inh: -8.3%; KB-3-1 tox: inconclusive; HepG2 tox: -21.8%; KB-V1 cytotox: inactive

What do the screens show for `COc1cccc(/C=N/n2c(=S)n(C)c3cc(C)c(C)cc32)c1OC`?
TGFb SMAD3 inh: 0.0%; KB-3-1 tox: inactive; HepG2 tox: -14.2%; S2 tox: inactive; ATXN2 expr inh: -0.6%; KB-V1 cytotox: 16.4µM*

Results for CCC(=O)N1c2ccccc2CC1C(=O)NCCc1cc(OC)c(OC)c(OC)c1 (stereo not given) ?
TGFb SMAD3 inh: -1.4%; KB-3-1 tox: inactive; HepG2 tox: 9.2%; S2 tox: inactive; ATXN2 expr inh: -5.9%; KB-V1 cytotox: inactive

How did Cc1cc(C)cc(NC(=O)C2CCCN(S(=O)(=O)c3cccc4nsnc34)C2)c1 (stereo not given) do in these assays?
TGFb SMAD3 inh: -24.3%; KB-3-1 tox: inactive; HepG2 tox: -18.0%; S2 tox: inactive; ATXN2 expr inh: 2.2%; KB-V1 cytotox: inactive

How did Cc1ccc(C(=O)Nc2nc(C(N)C(C)C)cs2)cc1 (stereo not given) do in these assays?
TGFb SMAD3 inh: -1.0%; KB-3-1 tox: inactive; HepG2 tox: -30.3%; S2 tox: inactive; ATXN2 expr inh: 13.5%; KB-V1 cytotox: inactive

How did O=C(CN1C(=O)COc2ccc(S(=O)(=O)NC3CCCC3)cc21)Nc1ccc(F)c(Cl)c1 do in these assays?
TGFb SMAD3 inh: 12.6µM*; KB-3-1 tox: inactive; HepG2 tox: -49.3%; S2 tox: inconclusive; ATXN2 expr inh: -3.0%; KB-V1 cytotox: inactive

How did COCCN1C(=O)c2[nH]nc(-c3c(C)cc(C)cc3O)c2C1c1cccc(O)c1 (stereo not given) do in these assays?
TGFb SMAD3 inh: inconclusive; KB-3-1 tox: inactive; HepG2 tox: -5.9%; S2 tox: inconclusive; ATXN2 expr inh: 0.0%; KB-V1 cytotox: inactive

How did S=C(NC1CCCCC1)N1CCN(C2CCCCC2)CC1 do in these assays?
TGFb SMAD3 inh: inconclusive; KB-3-1 tox: inactive; HepG2 tox: 17.8µM*; S2 tox: inactive; ATXN2 expr inh: -8.3%; KB-V1 cytotox: inconclusive

What do the screens show for `CCc1cnc2c(c1SC(C(C)=O)C(=O)N(C)C)c(=O)n(C)c(=O)n2C` (stereo not given)?
TGFb SMAD3 inh: 0.0%; KB-3-1 tox: inactive; HepG2 tox: 3.0%; ATXN2 expr inh: inconclusive; KB-V1 cytotox: inactive

How did COc1cc(-c2nc(C)cnc2C)cc2c1OCCN(C(=O)Cc1cc(OC)c(OC)c(OC)c1)C2 do in these assays?
S2 tox: inactive

What do the screens show for `CCOc1ccc(S(=O)(=O)NCc2ccncc2)cc1NC(=O)c1ccccc1`?
TGFb SMAD3 inh: inconclusive; KB-3-1 tox: 0.581µM*; HepG2 tox: 6.2%; S2 tox: inactive; ATXN2 expr inh: -22.0%; KB-V1 cytotox: inconclusive

Results for Cc1ccccc1NC(=O)c1c(NC(=O)C(C)Oc2cccc(Cl)c2)sc2c1CCCC2 (stereo not given) ?
TGFb SMAD3 inh: 0.4%; HepG2 tox: 0.2%

What do the screens show for `Cc1cc(S(=O)(=O)N2CCCC2)ccc1OCC(=O)NC1CCCC1`?
TGFb SMAD3 inh: 10.1%; KB-3-1 tox: inactive; HepG2 tox: -2.9%; S2 tox: inactive; ATXN2 expr inh: 0.0%; KB-V1 cytotox: inactive

Results for CC1=Nc2cc(C(=O)NC3CCCC3)ccc2Sc2ccc(Cl)cc21 ?
TGFb SMAD3 inh: inconclusive; KB-3-1 tox: 3.26µM*; HepG2 tox: -6.1%; S2 tox: inconclusive; ATXN2 expr inh: -27.6%; KB-V1 cytotox: 3.66µM*

Results for COc1ccc(Nc2nc(-c3cccs3)cs2)c(OC)c1 ?
TGFb SMAD3 inh: 0.0%; KB-3-1 tox: inactive; HepG2 tox: -25.9%; KB-V1 cytotox: inactive

Results for COc1cc2nc3n(c(=O)c2cc1OC)-c1cc2ccccc2cc1C(=O)NC3Cc1ccccc1 (stereo not given) ?
TGFb SMAD3 inh: -0.6%; KB-3-1 tox: inactive; HepG2 tox: -18.5%; S2 tox: inconclusive; ATXN2 expr inh: -3.9%; KB-V1 cytotox: inactive

How did Cc1ccc(S(=O)(=O)Nc2ccccc2N2CCOCC2)cc1 do in these assays?
TGFb SMAD3 inh: -13.2%; KB-3-1 tox: 13µM*; HepG2 tox: 0.2%; S2 tox: inactive; ATXN2 expr inh: -18.7%; KB-V1 cytotox: inconclusive

Results for C/C(=N\NC(=O)Cn1nc(C)c(Br)c1C)c1cccs1 ?
TGFb SMAD3 inh: -8.8%; KB-3-1 tox: inactive; HepG2 tox: -0.2%; S2 tox: inactive; ATXN2 expr inh: -10.9%; KB-V1 cytotox: 14.6µM*

What do the screens show for `COc1ccc(-c2cc(C(F)(F)F)nc(-n3cc(Cl)cn3)n2)cc1`?
TGFb SMAD3 inh: 1.2%; KB-3-1 tox: inactive; HepG2 tox: -6.6%; S2 tox: inactive; ATXN2 expr inh: -19.5%; KB-V1 cytotox: 23.1µM*

Results for c1coc(CNc2c3c(nc4ncnn24)CCCC3)c1 ?
TGFb SMAD3 inh: -4.1%; KB-3-1 tox: inactive; HepG2 tox: -2.2%; S2 tox: inconclusive; ATXN2 expr inh: 0.4%; KB-V1 cytotox: inactive

Results for Cc1ccc2c(c1)N(CC(=O)N1CCCCC1)C(=O)CO2 ?
TGFb SMAD3 inh: -10.3%; KB-3-1 tox: inconclusive; HepG2 tox: -9.6%; S2 tox: inactive; ATXN2 expr inh: 4.3%; KB-V1 cytotox: inconclusive
